In PubChem BioAssay AID1159580 (chemical genetic matrix, 2015):
Out of some 5,500 compounds screened, about 2,000 (36%) were called active. Another 18% or so got no clear call; they are omitted. Rule as the data show it: active = normalized growth mostly below about 0.91 (no sharp cut-off); inconclusive = no clear call, values can overlap the other calls; inactive = mostly above about 0.92. The list shows a part of the results.

Experiment: chemical genetic growth profiling, strain panel (AID 1159580);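 also: tested at 20 µM; growth read once vehicle control cultures reached saturation at 30 °C; 1 = growth at the plate median or of vehicle wells; lower values mean less growth of the strain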
Settings: growth OD
[1] = S. cerevisiae deletion strains, locus YDL101C, strain DUN1, active compounds read low
[2] = S. cerevisiae deletion strains, locus YHR030C, strain SLT2, active compounds read low

Measured: normalized growth

Cc1cc(NC(=O)Nc2cccc(C(F)(F)F)c2)n(C)n1
inactive: S. cerevisiae deletion strains, locus YAL013W, strain DEP1, active compounds read low 1 | S. cerevisiae deletion strains, locus YBR229C, strain ROT2, active compounds read low 0.997 | S. cerevisiae deletion strains, locus YCL061C, strain MRC1, active compounds read low 1.01 | [1] 0.983 | S. cerevisiae deletion strains, locus YDR150W, strain NUM1, active compounds read low 0.998 | S. cerevisiae deletion strains, locus YEL061C, strain CIN8, active compounds read low 1.01 | S. cerevisiae deletion strains, locus YGR078C, strain PAC10, active compounds read low 1.01 | [2] 1.08 | S. cerevisiae deletion strains, locus YHR087W, strain rtc3, active compounds read low 0.989 | S. cerevisiae deletion strains, locus YJR043C, strain POL32, active compounds read low 0.998 | S. cerevisiae deletion strains, locus YJR075W, strain HOC1, active compounds read low 0.992 | S. cerevisiae deletion strains, locus YLR039C, strain RIC1, active compounds read low 1.02 | S. cerevisiae deletion strains, locus YLR058C, strain SHM2 (second series), active compounds read low 1.01 | S. cerevisiae deletion strains, locus YLR085C, strain ARP6, active compounds read low 0.986 | S. cerevisiae deletion strains, locus YLR262C, strain YPT6, active compounds read low 1.09 | S. cerevisiae deletion strains, locus YML094W, strain GIM5, active compounds read low 0.987 | S. cerevisiae deletion strains, locus YMR219W, strain ESC1, active compounds read low 1 | S. cerevisiae deletion strains, locus YMR263W, strain SAP30, active compounds read low 1.01 | S. cerevisiae deletion strains, locus YNL153C, strain GIM3, active compounds read low 0.998 | S. cerevisiae deletion strains, locus YNL298W, strain CLA4 (second series), active compounds read low 0.991 | S. cerevisiae deletion strains, locus YNL322C, strain KRE1, active compounds read low 1.01 | S. cerevisiae deletion strains, locus YNR030W, strain Alg12, active compounds read low 1 | S. cerevisiae deletion strains, locus YOL006C, strain TOP1, active compounds read low 1 | S. cerevisiae deletion strains, locus YPL055C, strain LGE1, active compounds read low 0.989 | S. cerevisiae deletion strains, locus YPL241C, strain CIN2, active compounds read low 0.981 | S. cerevisiae deletion strains, locus YPR135W, strain CTF4, active compounds read low 1.08 | S. cerevisiae strains, strain wild type, active compounds read low 0.986

CC(C)Sc1c(Cl)cccc1NC(=O)Nc1cccc(C(F)(F)F)c1
inactive: S. cerevisiae deletion strains, locus YAR019C, strain CDC15, active compounds read low 0.981 | S. cerevisiae deletion strains, locus YBL105C, strain PKC1, active compounds read low 0.977 | S. cerevisiae deletion strains, locus YBR135W, strain CKS1, active compounds read low 0.972 | S. cerevisiae deletion strains, locus YBR136W, strain MEC1, active compounds read low 0.978 | S. cerevisiae deletion strains, locus YBR160W, strain CDC28, active compounds read low 0.981 | S. cerevisiae deletion strains, locus YDL017W, strain CDC7, active compounds read low 0.984 | S. cerevisiae deletion strains, locus YDL028C, strain MPS1, active compounds read low 0.979 | [1] 0.98 | S. cerevisiae deletion strains, locus YDL108W, strain KIN28, active compounds read low 0.972 | S. cerevisiae deletion strains, locus YDL132W, strain cdc53, active compounds read low 0.975 | S. cerevisiae deletion strains, locus YDL214C, strain PRR2, active compounds read low 0.927 | S. cerevisiae deletion strains, locus YDR052C, strain DBF4, active compounds read low 0.979 | S. cerevisiae deletion strains, locus YDR054C, strain cdc34, active compounds read low 0.97 | S. cerevisiae deletion strains, locus YDR226W, strain ADK1, active compounds read low 0.965 | S. cerevisiae deletion strains, locus YDR477W, strain SNF1, active compounds read low 0.916 | S. cerevisiae deletion strains, locus YER123W, strain YCK3, active compounds read low 0.888 | S. cerevisiae deletion strains, locus YER133W, strain GLC7, active compounds read low 0.945 | S. cerevisiae deletion strains, locus YFL009W, strain cdc4, active compounds read low 0.99 | S. cerevisiae deletion strains, locus YFL029C, strain CAK1, active compounds read low 0.976 | S. cerevisiae deletion strains, locus YFR003C, strain YPI1, active compounds read low 0.974 | S. cerevisiae deletion strains, locus YFR019W, strain FAB1, active compounds read low 0.918 | S. cerevisiae deletion strains, locus YFR028C, strain CDC14, active compounds read low 0.974 | S. cerevisiae deletion strains, locus YGR040W, strain KSS1, active compounds read low 0.908 | S. cerevisiae deletion strains, locus YGR052W, strain FMP48, active compounds read low 1.04 | S. cerevisiae deletion strains, locus YGR092W, strain DBF2, active compounds read low 0.94 | S. cerevisiae deletion strains, locus YHR079C, strain IRE1, active compounds read low 0.953 | S. cerevisiae deletion strains, locus YHR082C, strain KSP1, active compounds read low 0.96 | S. cerevisiae deletion strains, locus YHR205W, strain SCH9, active compounds read low 0.891 | S. cerevisiae deletion strains, locus YIL147C, strain SLN1, active compounds read low 0.979 | S. cerevisiae deletion strains, locus YJL095W, strain BCK1, active compounds read low 0.887 | S. cerevisiae deletion strains, locus YJL128C, strain PBS2, active compounds read low 0.956 | S. cerevisiae deletion strains, locus YJL157C, strain FAR1, active compounds read low 0.946 | S. cerevisiae deletion strains, locus YJR016C, strain ILV3, active compounds read low 0.984 | S. cerevisiae deletion strains, locus YJR066W, strain TOR1 (second series), active compounds read low 0.943 | S. cerevisiae deletion strains, locus YJR066W, strain TOR1, active compounds read low 0.912 | S. cerevisiae deletion strains, locus YKL048C, strain ELM1, active compounds read low 0.946 | S. cerevisiae deletion strains, locus YKL067W, strain YNK1, active compounds read low 0.914 | S. cerevisiae deletion strains, locus YKL101W, strain HSL1, active compounds read low 0.937 | S. cerevisiae deletion strains, locus YKL193C, strain SDS22, active compounds read low 0.975 | S. cerevisiae deletion strains, locus YKL203C, strain TOR2, active compounds read low 0.947 | S. cerevisiae deletion strains, locus YLR113W, strain HOG1, active compounds read low 0.908 | S. cerevisiae deletion strains, locus YLR133W, strain CKI1, active compounds read low 0.922 | S. cerevisiae deletion strains, locus YLR403W, strain SFP1, active compounds read low 0.953 | S. cerevisiae deletion strains, locus YML070W, strain DAK1, active compounds read low 0.929 | S. cerevisiae deletion strains, locus YMR001C, strain CDC5, active compounds read low 0.977 | S. cerevisiae deletion strains, locus YMR205C, strain PFK2 (second series), active compounds read low 0.936 | S. cerevisiae deletion strains, locus YMR277W, strain FCP1, active compounds read low 0.973 | S. cerevisiae deletion strains, locus YNL006W, strain LST8, active compounds read low 0.98 | S. cerevisiae deletion strains, locus YNL020C, strain ARK1, active compounds read low 0.926 | S. cerevisiae deletion strains, locus YNL161W, strain CBK1, active compounds read low 0.983 | S. cerevisiae deletion strains, locus YNL183C, strain NPR1, active compounds read low 0.918 | S. cerevisiae deletion strains, locus YNL207W, strain RIO2, active compounds read low 0.982 | S. cerevisiae deletion strains, locus YNL222W, strain SSU72, active compounds read low 0.97 | S. cerevisiae deletion strains, locus YNL307C, strain MCK1 (second series), active compounds read low 0.876 | S. cerevisiae deletion strains, locus YOL078W, strain AVO1, active compounds read low 0.966 | S. cerevisiae deletion strains, locus YOL136C, strain PFK27, active compounds read low 0.93 | S. cerevisiae deletion strains, locus YOR061W, strain CKA2, active compounds read low 0.957 | S. cerevisiae deletion strains, locus YOR119C, strain RIO1, active compounds read low 0.995 | S. cerevisiae deletion strains, locus YOR231W, strain MKK1, active compounds read low 0.946 | S. cerevisiae deletion strains, locus YOR329C, strain SCD5, active compounds read low 0.98 | S. cerevisiae deletion strains, locus YPL031C, strain PHO85, active compounds read low 0.905 | S. cerevisiae deletion strains, locus YPL153C, strain RAD53, active compounds read low 0.911 | S. cerevisiae deletion strains, locus YPL204W, strain HRR25, active compounds read low 0.896 | S. cerevisiae deletion strains, locus YPL209C, strain IPL1, active compounds read low 0.976 | S. cerevisiae deletion strains, locus YPL256C, strain CLN2, active compounds read low 0.861 | S. cerevisiae deletion strains, locus YPR025C, strain CCL1, active compounds read low 0.979 | S. cerevisiae deletion strains, locus YPR106W, strain ISR1, active compounds read low 0.976 | S. cerevisiae deletion strains, locus YPR111W, strain DBF20, active compounds read low 0.974 | S. cerevisiae deletion strains, strain NNK1, active compounds read low 0.97 | S. cerevisiae deletion strains, strain TSCII, active compounds read low 0.992
active: [2] 0.773
